Where “and” joins values, the source holds several entries; their conditions need not be identical. Identical values can stand only once. About 83,000 compounds went through this panel and 20% of them were active in at least one assay; those are over-represented in the sample as a whole.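 Values shown are percent growth following 48 h exposure of cells in 96-well plates to a single concentration of compound; below 10 was considered active.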 A number with no mark means an inactive call. Calls of active or inactive are those of the source.
What follows are molecules tested on SK-MEL-28 melanoma (assay: NCI-60 one-dose screen, 48 h (100 = growth as untreated, 0 = no growth, -100 = all killed)). Conditions: 4.75 µM.
Protocol: Growth inhibition of the SK-MEL-28 human tumor cell line is measured as a screen for anti-cancer activity. Cells are grown in 96 well plates and exposed to the test compound for 48 hours. Compounds are tested at a single concentration, which is 10^-5 M for most compounds. The reported endpoint is percent growth (GI% or GIPRCNT), where numbers from 0 - 100% represent growth inhibition, and numbers from -100% - 0 represent cell death. For example, a value of 40 represents 60% growth inhibition. A value of 0 means no net growth occurred over the course of the experiment. A value of -40 indicates 40% of cells at the beginning of the experiment died by the end of the experiment. A value of -100 means all cells are dead at the end of the experiment.
NCI-60 Human Tumor Cell Lines Screen was performed using the standard one-dose NCI protocol, which is described in more detail at https://dtp.cancer.gov/discovery_development/nci-60/default.htm.
Compounds with GIPRCNT values below 10 were considered active. Activity score was based on GIPRCNT using the following formula: […]
Score is 0 for GIPRCNT values of 100 or above, 50 for GIPRCNT values of 0, and 100 for GIPRCNT values of -100.

Row | Structure (SMILES) | growth [%]
1 | CC(=O)OCC1OC([S-])C(OC(C)=O)C(OC(C)=O)C1OC(C)=O.[Au+].c1ccc(CN2[CH-]N(Cc3ccccc3)C(c3ccccc3)=C2c2ccccc2)cc1 | 10

Same assay, conditions: 10 µM

Row | Structure (SMILES) | growth [%]
2 | CC(=O)OCC1OC([S-])C(OC(C)=O)C(OC(C)=O)C1OC(C)=O.[Au+].c1ccc(CN2[CH-]N(Cc3ccccc3)C(c3ccccc3)=C2c2ccccc2)cc1 | 20.2

Same assay, conditions: 10 µM unless noted

Row | Structure (SMILES) | growth
3 | COC(=O)C1=CO[C@@H](C)[C@@H]2CN3CCc4c([nH]c5cc(OC)ccc45)[C@@H]3C[C@H]12 | 114%
4 | Nc1nc(=S)nc(N)[nH]1 | 100%
5 | CC[C@H](C)[C@H](NC(=O)CN(C)C)C(=O)N(C)[C@H](C[C@@H](OC(C)=O)c1nc(C(=O)NC23CC(C(=O)OC)(C2)C3)cs1)C(C)C | 66.4%
6 | CCN(CC)CCn1c(=O)n(C)c2ccccc21 | 114%
7 | O=[N+]([O-])c1ccc(CI)cc1 | 104%
8 | C[C@]12CC[C@H]3[C@@H](CC=C4c5nc(-c6ccc(Br)cc6)sc5CC[C@@]43C)[C@@H]1CC[C@@H]2O | 90.1%
9 | CC[C@H](C)[C@H](NC(=O)c1ncccn1)C(=O)N(C)[C@H](C[C@@H](OC(C)=O)c1nc(C(=O)N[C@@H](Cc2ccccc2)C[C@H](C)C(=O)OC)cs1)C(C)C | 50.3%
10 | CC1(C)N=C(N)N=C(N)N1c1ccc(CCC(=O)Nc2ccc(S(=O)(=O)F)cc2)cc1 | 52%
11 | [N-]=[N+]=CC(=O)CCC(=O)C=[N+]=[N-] | 112%
12 | COc1cc(C=C2C(=O)NC(=O)NC2=O)ccc1O | 131%
13 | CC(Oc1ccc(-c2ccccc2)cc1)C(=O)O (stereo unspecified) | 110%
14 | C[C@]12CCc3nc(-c4ccc(O)c(O)c4)sc3C1=CC[C@@H]1[C@@H]2CC[C@]2(C)C(=O)CC[C@@H]12 | 84.6%
15 | O=C(O)C(O)c1ccc(Cl)cc1 (stereo unspecified) | 106% and 109%
16 | O=[N+]([O-])c1c(Cl)cc(Cl)c([N+](=O)[O-])c1Cl | 100%
17 | CN1[C@@H](CC(=O)c2ccccc2)CCC[C@H]1CC(=O)c1ccccc1 | 103%
18 | Nc1ccc(S(=O)(=O)F)cc1 | 114%
19 | O=C1NC(=O)C(=Cc2ccccc2)C(=O)N1 | 104% and 115%
20 | CC1(C)C2CCC1(CS(=O)(=O)O)C(=O)C2 (stereo unspecified) | 109% and 126%
21 | O=C1CCCCC1CN1CCCCC1 (stereo unspecified) | 106%
22 | CCOC(=O)P(=O)(OCC)OCC | 106%

Row | Structure (SMILES) | growth
23 | Cc1ccc(N2CCN(CCC#N)CC2)cc1 | 98.7%
24 | CC[C@H](C)[C@H](NC(=O)[C@H]1CCCCN1C)C(=O)N(C)[C@H](C[C@@H](OC(C)=O)c1cccc(C(=O)N[C@@H](Cc2ccccc2)C[C@H](C)C(=O)OC)n1)C(C)C | 62.8%
25 | C[C@@]12CCCc3coc(c31)C(=O)c1cc3c(cc12)C(=O)C1=C(NCCS1(=O)=O)C3=O | -9.02% (active)
26 | O=C(O)C(Br)CBr (stereo unspecified) | 110%
27 | Cc1cc(C(C)(C)C)ccc1O | 110%
28 | O=S1(=O)OCCO1 | 100%
29 | CC1=C([Te]c2ccccc2)C(=O)c2ccccc2C1=O | -64.4% (active)
30 | CN(C)C(=S)SSC(=S)N(C)C | 116% and 114%
31 | C/C(=N/OC(=O)N(C)C)c1ccc(Cl)c(Cl)c1 | 105%
32 | Cc1c2ccncc2c(C)c2c1[nH]c1ccccc12 | -96.7% (active)
33 | O=C(O)CCCc1ccc(N(CCCl)CCCl)cc1 | 99.3%
34 | C[C@@H]1C/C=C\C(=O)O[C@H](/C=C/C#C/C=C/C(C)(C)[C@@H](O)c2cccc(O)c2Br)[C@@H](C)/C=C/[C@H](C)C[C@H](OC(N)=O)C1 | 35.5%
35 | N#CCC(=O)c1ccccc1 | 114%
36 | O=NN(c1ccccc1)c1ccccc1 | 114%
37 | CCCN1C(=O)NC(=O)C(CC)(N2C(=O)c3c(F)c(F)c(F)c(F)c3C2=O)C1=O (stereo unspecified) | -93.7% (active)
38 | O=[N+]([O-])c1cc(Cl)c(Cl)cc1Cl | 115% and 124%
39 | O=NN1CCCCC1 | 110%
40 | CC1=C2[C@H]3OC(=O)[C@@H](C)[C@@H]3CC[C@@]2(C)C=CC1=O | 122%
41 | NC1CN2CCC1CC2 (stereo unspecified) | 100%

— PubChem BioAssay (NCI)
